Source: PubChem BioAssay AID1345085 (National Center for Advancing Translational Sciences (NCATS), 2018)
Inconclusive results are not listed. Values without a mark were called inactive. Active and inactive are the calls of the source. Calls follow the shape of the dose curve; as a rule, active = well fitted cell-killing curve with a large enough effect; inconclusive = small, poorly fitted or top-dose-only effect, or effect the other way; inactive = no such curve, though single readings can be large or run the other way.

System: JEG-3
Assay: Confirmatory qHTS for gynecologic anti-cancer compounds from libraries of approved drugs and bioactive compounds; also: nearly all actives have a fitted effect of over 55% in size
Conditions: gynecologic cancer cell panel viability, ATPlite luminescence, 48 h; series mostly up to 57.6 µM; activity change, negative = viability loss: at the top concentration
Summary of the method: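 ATP-based luminescent viability (ATPlite) after 48 h drug treatment at 37 °C, 5% CO2, across 57.5 uM–0.977 nM in 1:3 steps. Cells seeded at 1,000 per well 16 h beforehand; IC50 values computed, HEK 293T as selectivity control.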
% is scaled to controls: 0 for no effect and ±100 for the full control effect; potency is read from the fitted curve at half-maximal effect.

SMILES | Potency | activity change, negative = viability loss
COc1cccc2c1C(=O)c1c(O)c3c(c(O)c1C2=O)C[C@@](O)(C(=O)CO)C[C@@H]3O[C@H]1C[C@H](N)[C@H](O)[C@H](C)O1 | 1.09 µM (active) | –
CCOc1cc2ncc(C#N)c(Nc3ccc(F)c(Cl)c3)c2cc1NC(=O)/C=C/CN(C)C | 30.6 µM (active) | –
CC[C@@]1(O)C(=O)OCc2c1cc1n(c2=O)Cc2cc3cc(O)ccc3nc2-1 | 0.217 µM (active) | –
Cc1cnc(Nc2cccc(CN3CCOCC3)c2)nc1Nc1cccc(S(=O)(=O)NC(C)(C)C)c1 | 17.2 µM (active) | –
C1CCC(C(CC2CCCCN2)C2CCCCC2)CC1 (configuration not stated) | 27.3 µM (active) | –
CS(=O)(=O)c1ccc(C(=O)Nc2ccc(Cl)c(-c3ccccn3)c2)c(Cl)c1 | – | -1.27%
COc1ccc(CCC(=O)c2c(O)cc(O[C@@H]3O[C@H](CO)[C@@H](O)[C@H](O)[C@H]3O[C@@H]3O[C@@H](C)[C@H](O)[C@@H](O)[C@H]3O)cc2O)cc1O | – | 8.82%
NC(=O)c1ccc2nc(-c3ccc(Oc4ccc(Cl)cc4)cc3)[nH]c2c1 | 21.7 µM (active) | –
COc1cc(N2CCC(N(C)C)CC2)ccc1Nc1ncc(Cl)c(Nc2ccccc2P(C)(C)=O)n1 | 15.3 µM (active) | –
Cc1cc(Nc2nc(N[C@@H](C)c3ccc(F)cc3)c(C#N)cc2F)n[nH]1 | 19.3 µM (active) | –
COc1cccc2c1C(=O)c1c(O)c3c(c(O)c1C2=O)C[C@@](O)(C(=O)CO)C[C@@H]3O[C@H]1C[C@H](N)[C@H](O[C@@H]2CCCCO2)[C@H](C)O1 | 13.7 µM (active) | –
CCn1cc(-c2ccnc3[nH]c(-c4cccc(CN(C)C)c4)cc23)c(-c2ccc(NC(=O)N(C)C)cc2)n1 | 13.3 µM (active) | –
O=c1cc(CN2CCOCC2)occ1OCCCCCSc1ccnc2cc(C(F)(F)F)ccc12 | 8.63 µM (active) | –
COCCOc1ccc2c(c1)ncn2-c1ccc2cccc(N3CCC(N)CC3)c2n1 | 10.9 µM (active) | –
CC(C)Nc1cc(-c2c[nH]c(C(=O)N[C@H](CO)c3cccc(Cl)c3)c2)c(Cl)cn1 | 27.3 µM (active) | –
FC(F)(F)c1ccc(/C=C/c2nc(COc3ccc(CCCCn4ccnn4)cc3)co2)cc1 | 0.0172 µM (active) | –

SMILES | Potency | activity change, negative = viability loss
Cc1ccc(C(=O)Nc2ccc(CN3CCN(C)CC3)c(C(F)(F)F)c2)cc1C#Cc1cnc2cccnn12 | 27.3 µM (active) | –
CCN(CC)CCCC(C)Nc1ccnc2cc(Cl)ccc12 (configuration not stated) | – | 8.84% [at 19.5 µM]
COc1cc2nccc(Oc3ccc(NC(=O)C4(C(=O)Nc5ccc(F)cc5)CC4)cc3)c2cc1OC | 10.9 µM (active) | –
COc1cc2c(Nc3ccc(NC(=O)c4ccccc4)cc3)ncnc2cc1OCCCN1CCOCC1 | 27.3 µM (active) | –
Nc1ncnc2c1ncn2[C@@H]1O[C@H](CO)C[C@H]1O | – | 23.9%
CNC(=O)CN1CCC(Oc2cc3c(Nc4cccc(Cl)c4F)ncnc3cc2OC)CC1 | – | -23.5%
CCN(CC)CCCC(C)Nc1c2ccc(Cl)cc2nc2ccc(OC)cc12 (configuration not stated) | 43.2 µM (active) | –
CNC(=O)c1ccccc1Sc1ccc2c(/C=C/c3ccccn3)n[nH]c2c1 | 13.7 µM (active) | –
Cn1c(=O)c(-c2c(Cl)cccc2Cl)cc2cnc(Nc3cccc(C(=O)O)c3)nc21 | – | -18.8%
Cc1ccc(C(=O)N(CCCN)C(c2nc3cc(Cl)ccc3c(=O)n2Cc2ccccc2)C(C)C)cc1 (configuration not stated) | 0.0153 µM (active) | –
CN(C)CC/C=C1\c2ccccc2COc2ccccc21 | – | -6.65%
CC(Oc1cc(-n2cnc3ccc(CN4CCN(C)CC4)cc32)sc1C(N)=O)c1ccccc1C(F)(F)F (configuration not stated) | 1.93 µM (active) | –
Oc1cn2c(n1)Nc1ccc(Cl)c(Cl)c1C2 | – | 10.8% [at 19.5 µM]
CO[C@@]12[C@H](COC(N)=O)C3=C(C(=O)C(C)=C(N)C3=O)N1C[C@@H]1N[C@@H]12 | – | 5.97%
COc1ccc(-c2ccc3c(N4CCOCC4C)nc(N4CCOCC4C)nc3n2)cc1CO (configuration not stated) | – | -1.03%
N=C(N)c1ccc(OCCCCCOc2ccc(C(=N)N)cc2)cc1 | 3.43 µM (active) | –
